Measured values as given in the supplement of paper PMC12669032.
A number with no mark means an inactive call.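 Rule for the calls: active = AUC reduced over 20% with Padj below 0.05 in at least 2 of 3 replicates; inactive = otherwise.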

Experiments:
Test in all cases: growth AUC relative to DMSO control (median of replicates) (fraction); higher = more growth (less inhibition), active = hit call of the paper
Details in all cases: 20 µM; 24 h
Coprococcus comes = test system: Coprococcus comes
Outline: (§1)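 In round-bottom 96-well plates sealed with pierced gas-permeable seals, gut bacterial monocultures in mGAM were grown anaerobically at 37 °C from OD600 0.05 with 20 µM compound (1% DMSO). OD600 readings were taken hourly for 24 h, and the minimum OD was set to 0. Area under the growth curve was then normalised to the plate median of solvent-only wells, or to row and column medians on the industrial chemical plate. The value given is the median of three biological replicates grown on separate days.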

Escherichia coli ED1a = test system: Escherichia coli ED1a
Outline: as §1

Escherichia coli IAI1 = test system: Escherichia coli IAI1
Outline: as §1

Eubacterium rectale = test system: Eubacterium rectale
Outline: as §1

[1] = test system: Fusobacterium nucleatum subsp. animalis
Outline: as §1

Lactobacillus gasseri = test system: Lactobacillus gasseri
Outline: as §1

Lactobacillus paracasei = test system: Lactobacillus paracasei
Outline: as §1

Odoribacter splanchnicus = test system: Odoribacter splanchnicus
Outline: as §1

[2] = test system: Parabacteroides distasonis
Outline: as §1

Parabacteroides merdae = test system: Parabacteroides merdae
Outline: as §1

SMILES | growth AUC (Coprococcus comes) | growth AUC (Escherichia coli ED1a) | growth AUC (Escherichia coli IAI1) | growth AUC (Eubacterium rectale) | growth AUC [1] | growth AUC (Lactobacillus gasseri) | growth AUC (Lactobacillus paracasei) | growth AUC (Odoribacter splanchnicus) | growth AUC [2] | growth AUC (Parabacteroides merdae)
O=C1NC(=O)c2ccccc21 | 1.02 | 1.02 | 1.02 | 0.984 | 1.05 | 1.06 | 1.04 | 0.89 | 1.02 | 1.02
CCCCC(CC)COC(=O)COc1cc(Cl)c(Cl)cc1Cl (stereo not given) | 0.976 | 0.99 | 1.03 | 0.903 | 0.9 | 1.06 | 1.05 | 0.998 | 0.965 | 0.937
CC(C)N(C(=O)CS(=O)(=O)[O-])c1ccccc1.[Na+] | 0.982 | 0.978 | 0.988 | 1.07 | 1.09 | 0.948 | 1 | 0.981 | 0.96 | 1
CC(C)(CO)C(O)(CCc1ccc(Cl)cc1)Cn1cncn1 (stereo not given) | 0.989 | 1.03 | 0.999 | 1.1 | 1 | 0.88 | 1.04 | 0.979 | 0.88 | 0.985
CC(C)OC(=O)[C@@H](C)N(C(=O)c1ccccc1)c1ccc(F)c(Cl)c1 | 1.05 | 1.03 | 1 | 1.27 | 1.1 | 0.933 | 1.09 | 0.977 | 1 | 1.01
CC(C)(NC(=O)C(Br)C(C)(C)C)c1ccccc1 (stereo not given) | 0.959 | 1.01 | 0.983 | 0.889 | 0.895 | 1.12 | 0.895 | 0.983 | 0.97 | 0.95
CN(C)C(N)=O | 0.993 | 1.01 | 0.953 | 0.967 | 1.01 | 0.983 | 1.03 | 1.03 | 0.968 | 1.01
c1ccc2c(c1)ccc1ccccc12 | 0.965 | 1.01 | 1.01 | 1.01 | 0.985 | 0.994 | 0.999 | 1.01 | 1.04 | 1.01
COc1c(Cl)ccc(Cl)c1C(=O)O | 1.01 | 0.99 | 0.986 | 0.912 | 0.914 | 1.26 | 0.919 | 0.978 | 1 | 1
CC(C)C(O)(c1ccc(OC(F)(F)F)cc1)c1cncnc1 (stereo not given) | 1.01 | 0.981 | 0.961 | 0.994 | 0.926 | 1.05 | 1.02 | 0.938 | 0.959 | 0.588 (active)
CCC(C)Nc1nc(N)nc(Cl)n1 (stereo not given) | 0.981 | 1 | 1.01 | 1.05 | 1.03 | 0.996 | 1.02 | 0.976 | 1.01 | 1.03
COc1nc(OC)nc(C(=O)c2cccc(F)c2N(C)S(=O)(=O)C(F)F)n1 | 1.03 | 0.999 | 0.986 | 1.18 | 1.05 | 1.02 | 0.977 | 0.892 | 1.03 | 0.927
CN(C)C(=O)Nc1ccccc1 | 0.965 | 0.951 | 0.978 | 0.978 | 0.961 | 1.03 | 0.949 | 1.04 | 1.05 | 1.02
ClC=C(c1ccc(Cl)cc1)c1ccc(Cl)cc1 | 0.942 | 0.99 | 0.977 | 0.977 | 0.98 | 0.915 | 0.946 | 1.07 | 0.977 | 0.948
C=CCc1ccc(O)c(OC)c1 | 0.971 | 1.03 | 1 | 1.01 | 1 | 0.95 | 0.957 | 0.96 | 0.97 | 0.996
CCc1nc2ncnn2c(N)c1CCCCCC(=O)O.Cl | 1.03 | 1.02 | 1.04 | 1.11 | 1.14 | 1.08 | 0.977 | 1.04 | 0.99 | 1.06
O=C(O)Cc1c(Cl)ccc(Cl)c1Cl | 0.959 | 0.947 | 0.999 | 0.96 | 0.928 | 1.06 | 1.03 | 0.946 | 1.05 | 1.01
CN(C)C(=O)c1cccnc1S(N)(=O)=O | 1.03 | 1.05 | 1.04 | 1.02 | 1.02 | 1.06 | 1.04 | 1.02 | 1.01 | 1
CC1(C)C(C(=O)OC(C#N)c2cccc(Oc3ccccc3)c2)C1C(Br)C(Br)(Br)Br (stereo not given) | 0.99 | 1.02 | 1.01 | 0.996 | 1.05 | 1.04 | 1.12 | 1.06 | 0.998 | 1
CCOC(N)=O | 1.03 | 1.01 | 1.03 | 1 | 1.04 | 1.02 | 1.02 | 0.955 | 1.1 | 1.03
CC(C)OC(=O)c1cc(C(=O)OC(C)C)cc([N+](=O)[O-])c1 | 0.97 | 0.998 | 0.988 | 0.972 | 0.98 | 0.968 | 0.964 | 1.06 | 0.963 | 0.921
COc1ccc(Oc2ccc(NC(=O)N(C)C)cc2)cc1 | 0.992 | 0.977 | 0.996 | 0.851 | 0.906 | 1.11 | 1.01 | 0.974 | 0.989 | 0.943
COC(=O)C(Cl)Cc1ccc(Cl)cc1 (stereo not given) | 0.962 | 0.994 | 0.971 | 0.994 | 0.995 | 0.891 | 1.06 | 0.899 | 1 | 0.901
CN(C)C(=O)Nc1ccc(Cl)c(Cl)c1 | 1.02 | 0.985 | 0.963 | 0.978 | 1.02 | 0.968 | 0.971 | 0.888 | 1.09 | 0.907
COCCOc1ccccc1S(=O)(=O)NC(=O)Nc1nc(OC)nc(OC)n1 | 0.987 | 0.959 | 0.97 | 0.983 | 0.983 | 0.88 | 1.02 | 1.08 | 0.978 | 0.94
Cc1ccc(C)c(O)c1 | 0.988 | 0.996 | 1.01 | 0.958 | 0.988 | 1.02 | 0.953 | 1 | 0.991 | 1.03
Cc1[nH]oc(=O)c1N=Nc1ccccc1Cl | 1.01 | 0.989 | 0.962 | 1.03 | 0.839 | 0.931 | 0.955 | 1.06 | 0.987 | 0.949
CCc1cccc(CC)c1N(COC)C(=O)C(=O)O | 0.981 | 1.05 | 0.999 | 0.948 | 1.04 | 0.999 | 1 | 1.01 | 1.02 | 0.991
CCNC(=O)[C@@H](C)OC(=O)Nc1ccccc1 | 1.04 | 1.01 | 1.01 | 1.01 | 1.05 | 1.18 | 0.941 | 0.955 | 1.08 | 1.04
